Only some compounds are listed: those with a hit (about 18% of all), similar ones and a draw of the others.
VDR inh = Inhibitors of the vitamin D receptor (VDR): qHTS. Vitamin D3 receptor (Homo sapiens), P11473. VDR-SRC2-3 peptide fluorescence polarization, 2 h. Potency, µM, most hits filed as inhibitors. hit rate 0.93% among 400,000. AID 504847, 2011
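Fluorescence polarization assay of small-molecule disruption of VDR binding to coregulator peptide SRC2-3. Compounds and controls pin-transferred, then read after 2 h incubation at ambient room temperature.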
TDP1 inh = qHTS Assay for Inhibitors of Tyrosyl-DNA Phosphodiesterase (TDP1). Potency, µM (series often up to 130 µM), usual class: inhibitors. hit rate 0.28% among 350,000. recombinant TDP1, AlphaScreen DNA substrate cleavage; further: nearly all actives have a fitted effect of over 40% in size
Target sequence (Q9NUW8 whole entry, looked up): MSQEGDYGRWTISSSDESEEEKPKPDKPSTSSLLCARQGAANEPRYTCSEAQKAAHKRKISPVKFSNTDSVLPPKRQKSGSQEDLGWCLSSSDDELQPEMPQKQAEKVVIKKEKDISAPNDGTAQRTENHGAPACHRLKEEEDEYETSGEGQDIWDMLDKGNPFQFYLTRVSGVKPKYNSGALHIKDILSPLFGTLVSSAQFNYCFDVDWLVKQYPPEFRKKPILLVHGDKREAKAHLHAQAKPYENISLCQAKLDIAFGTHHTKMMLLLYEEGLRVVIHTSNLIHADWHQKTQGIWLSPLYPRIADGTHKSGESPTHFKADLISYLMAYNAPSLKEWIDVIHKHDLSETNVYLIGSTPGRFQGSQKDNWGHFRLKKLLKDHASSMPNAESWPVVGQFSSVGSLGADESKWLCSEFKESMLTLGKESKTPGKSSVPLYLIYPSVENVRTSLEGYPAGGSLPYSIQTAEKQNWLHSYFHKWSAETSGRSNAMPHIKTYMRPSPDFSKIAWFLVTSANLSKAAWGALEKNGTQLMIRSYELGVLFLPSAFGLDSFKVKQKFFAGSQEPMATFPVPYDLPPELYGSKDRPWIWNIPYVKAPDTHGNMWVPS
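Recombinant E. coli-expressed Tdp1 (1 nM) preincubated with compound 15 min at RT, then 5'-biotin/3'-phosphotyrosine-FITC DNA substrate (15 nM) added for 5 min. AlphaScreen beads (10 ug/ml) added, 10 min RT; tyrosine-FITC cleavage read as signal loss.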
DT40 TDP1 CPT = qHTS for Inhibitors of human tyrosyl-DNA phosphodiesterase 1 (TDP1): qHTS in cells in presence of CPT | Potency, µM (top dose mostly 46.2 µM), most hits filed as inhibitors | AID 686979, 2013 | hit rate 12% among 420,000 | chicken DT40 Tdp1-/-;hTDP1 cells + 20 nM CPT, ATP luminescence, 48 h; further: nearly all actives have a fitted effect of over 55% in size
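Cell growth measured by CellTiter-Glo luminescence after a minimum 48 h, 37 C compound exposure with 20 nM CPT in Tdp1-knockout DT40 cells stably expressing hTDP1, seeded 400/well; qHTS titration format.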
PLK1 PBD inh = qHTS for Inhibitors of PLK1-PDB (polo-like kinase 1 - polo-box domain): Primary Screen; Plk1 PBD binding of FITC phosphopeptide, fluorescence polarization; Serine/threonine-protein kinase PLK1 (Homo sapiens), P53350; Potency, µM, hits mostly inhibitors; hit rate 2.8% among 360,000; further: series mostly up to about 57 µM; nearly all actives have a fitted effect of over 65% in size
KAT2A inh = qHTS Assay for Inhibitors of GCN5L2; Histone acetyltransferase KAT2A (Homo sapiens), Q92830; GCN5L2 HAT assay, ThioGlo1 CoA-SH fluorescence; Potency, µM (highest dose often 58.9 µM), hits mostly inhibitors; hit rate 0.21% among 390,000; AID 504327, 2011
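Enzyme at 20nM final was mixed with library compounds for 15 min at room temperature. Peptide H3(1-25) at 75uM, acetyl-CoA at 70uM and ThioGlo1 at 50uM were then added. Plates were read immediately and after 20 min (Ex340nm/Em540nm).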
TDP1 cell noCPT = qHTS for Inhibitors of human tyrosyl-DNA phosphodiesterase 1 (TDP1): qHTS in cells in absence of CPT; Potency, µM (titrated, usually from 46.2 µM), hits mostly inhibitors; DT40 Tdp1-/- hTDP1 cells, no CPT, ATP luminescence, 48 h; hit rate 15% among 420,000; AID 686978, 2013; further: nearly all actives have a fitted effect of over 55% in size
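Compound effects on proliferation are scored in DT40 Tdp1-/-;hTDP1 cells in the absence of CPT. ATP levels (CellTiter-Glo luminescence) are recorded after a ≥48 hr, 37 °C incubation.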
Numbers stand for hits; – = inactive; ? = inconclusive; · = no result given; [ ] = remark or other dose. The call rests on the fitted dose curve; in most records, active means well fitted curve in the direction sought with a large enough effect; inconclusive means small, poorly fitted or top-dose-only effect, or another doubt; inactive means no such curve, though single readings can be large; an effect the other way counts as inactive or inconclusive.

SMILES | VDR inh | TDP1 inh | DT40 TDP1 CPT | PLK1 PBD inh | KAT2A inh | TDP1 cell noCPT
CCOc1ccc(C2CC(=O)c3c([nH]c(C(=O)OC4CCC(C)CC4)c3C)C2)cc1 (stereo unspecified) | – | – | – | · | – | –
Cc1ccc(Nc2nc3c(S(=O)(=O)c4ccccc4)nnn3c3ccc(Cl)cc23)c(C)c1 | – | – | ? | · | – | ?
Cc1ccccc1C(=O)Nc1nnc(-c2ccco2)s1 | – | – | – | – | – | ?
CC(=O)Nc1ccc(Nc2cc(C)nc3c(-c4ccccc4)cnn23)cc1 | – | – | ? | – | – | 16µM
C[C@@H]1CC=C[C@H]2[C@H]1C(=O)N(Cc1ccccc1)[C@H]2c1ccc(-c2ccc(N(C)C)cc2)cc1F | – | – | 20.6µM | – | – | 11.6µM
COc1ccccc1-c1nnc(NC(=O)CSc2nncn2C)s1 | – | – | – | – | – | –
O=C(CSc1ccccc1)N(c1ccc(Br)cc1)c1nccs1 | – | – | ? | – | – | –
CCOc1ccccc1CNC(=O)C(CC)n1nc(C)c2c(C)n(-c3ccccc3)nc2c1=O (stereo unspecified) | – | – | 18µM | · | – | ?
CCC(C)c1ccc(OCC(=O)NNC(=O)C2CCCCC2)cc1 (stereo unspecified) | – | – | – | – | – | –
Cc1cnc(NC(=O)CSc2ncc(-c3ccccc3)n2Cc2ccco2)s1 | – | – | 18µM | – | – | ?
C/C=C(/C)C(=O)OC(C)(C)[C@@H]1Cc2c(ccc3ccc(=O)oc23)O1 | – | – | 18µM | – | – | ?
O=C(CCNS(=O)(=O)c1ccccc1)NNC(=O)c1csc(N2CCOCC2)n1 | – | · | ? | – | – | –
CC1=Nc2cc(C(=O)NCCc3ccc(Cl)cc3)ccc2Sc2ccc(C)cc21 | – | –[12.3 µM] | 6.5µM | · | – | 6.5µM
Cc1ccc(CN2C(=O)N/C(=C\c3ccc(-c4ccc(C(=O)O)cc4C)o3)C2=O)cc1 | – | 8.9µM | – | ? | ? | –
CCn1cc(C(=O)NCc2ccc(C)cc2)c(=O)c2cc(S(=O)(=O)N3CCCCCC3)ccc21 | – | – | 15µM | · | – | 21µM
O=C(Nc1ccccc1)c1ccccc1OS(=O)(=O)c1ccccc1 | – | – | – | – | – | –
O=C(c1ccc2oc(CCc3ccccc3)nc2c1)N1CC[C@H](O)C1 | – | – | – | – | – | –
CCC(=O)Nc1nc2ccccc2n1Cc1ccc(C)cc1 | – | – | 11.6µM | – | – | 10.3µM
CCOC(=O)COc1ccc2ccccc2c1/C=C/[N+](=O)[O-] | 25.1µM | – | 5.17µM | 5.97µM | – | 3.66µM
Cc1ccc(C)c(S(=O)(=O)N2CCCCC2CCNC(=O)C(=O)NCc2ccco2)c1 (stereo unspecified) | – | – | 16.4µM | – | – | 8.2µM
Cc1nc(NCCc2ccc(S(N)(=O)=O)cc2)c2c(C)c(C)sc2n1 | – | – | 16µM | – | – | 15µM
CCS(=O)(=O)Nc1cccc(C2=NN(C(=O)c3ccco3)C(c3ccco3)C2)c1 (stereo unspecified) | – | – | 4.6µM | – | – | 2.6µM
CN(CC(=O)NCc1ccc(F)cc1)CC(=O)Nc1ccc(Cl)c(C(F)(F)F)c1 | – | – | 23.1µM | – | – | 20.6µM
CSc1nc(N(C)NC(=O)c2ccc(Cl)cc2)c2ccccc2n1 | – | – | 0.26µM | – | – | 0.33µM
C=CC1=C(C(=O)O)N2C(=O)[C@@H](NC(=O)C(N=O)c3csc(N)n3)[C@H]2SC1 (stereo partly specified) | 45µM | · | · | · | – | ·
CCOc1ccc(OCC)c(NC(=O)c2cc(S(=O)(=O)N3CCc4ccccc43)cn2C)c1 | – | – | – | · | – | ?

From PubChem
